Source: PubChem BioAssay
For some of these results: Entries with a potency or affinity are not part of this list. Active and inactive are the calls of the source.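 Rule for the calls, unless noted: active = hit in primary screen, with calcium signal over 5 SD above buffer well mean in both duplicates; inactive = the rest.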

What was measured:
[1] = tested on: TRPC4 beta (transient receptor potential cation channel C4), mouse; assay: activators of mouse TRPC4 channel, confirmation, cell-based, Fluo4 calcium, HEK293 TRPC4beta/mu-opioid, duplicates, 10 µM (AID 2426;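 active = fluorescence ratio normalized to control raised more than 50% in primary screen plus both repeat runs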;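 for activation: percent rise of integrated ratio over buffer wells lacking compound which define 0%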); details: Fluo4 calcium fluorescence, at 10 µM; active compounds read high
[2] = tested on: transient receptor potential cation channel C4 beta (TRPC4), mouse; assay: activators of mouse TRPC4 channel, confirmation, cell-based, second round, Fluo4, HEK293 TRPC4beta/mu-opioid, 1 µM (AID 2461;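 active = primary screen active and over 50% activation in each of two duplicate runs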); details: Fluo4 calcium fluorescence, at 1 µM; active compounds read high
[3] = tested on: TRPC4 (transient receptor potential cation channel C4 beta), mouse; assay: positive allosteric modulators of mouse TRPC4, confirmation, cell-based, second round, Fluo-4, HEK293 TRPC4beta/mu-opioid, 1 µM (AID 2554;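 active = primary screen hit whose fluorescence ratio, in both repeats, exceeds the weak agonist control mean by 3 SD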); details: DAMGO EC20, Fluo-4 calcium flux, at 1 µM; active compounds read high
[4] = tested on: TRPC4 beta (transient receptor potential cation channel C4), mouse; assay: positive allosteric modulators of mouse TRPC4, confirmation, cell-based, Fluo-4, HEK293 TRPC4beta/mu-opioid (AID 2555;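 active = primary screen hit whose calcium fluorescence ratio, in both repeats, exceeds the weak agonist control mean by 3 SD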); details: DAMGO EC20, Fluo-4 calcium flux, at 10 µM; active compounds read high
[5] = target: Short transient receptor potential channel 4 (Mus musculus) (UniProt Q9QUQ5); assay: inhibitors of mouse TRPC4 channel, confirmation, cell-based, Fluo4, HEK293 TRPC4beta/mu-opioid (AID 2636;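 active = calcium signal cut by more than 3 SD below the full-agonist control yet still positive, in both repeats and the earlier primary screen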); details: DAMGO, Fluo4 calcium flux, at 10 µM; active compounds read high
[6] = target: Short transient receptor potential channel 4 (Mus musculus) (UniProt Q9QUQ5); assay: inhibitors of mouse TRPC4 channel, confirmation, cell-based, second round, Fluo4, HEK293 TRPC4beta/mu-opioid, 1 µM (AID 2637;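 active = calcium signal ratio cut to more than 3 SD under the fully stimulated control mean yet still positive, in both repeats and the primary screen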;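 for inhibition: percent of integrated ratio relative to wells lacking test compound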); details: Fluo4 calcium flux, DAMGO, at 1 µM; active compounds read high
[7] = target: Short transient receptor potential channel 4 (Mus musculus) (UniProt Q9QUQ5); assay: TRPC4 positive allosteric modulators, dose response, cell-based, HEK293 TRPC4/mu-opioid, Fluo-4 calcium, EC20 DAMGO (AID 434941;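 active = earlier screen potentiator hit that boosts the TRPC4 ion channel at some dose, with a dose response; inactive = no potentiation, no dose response, or not a prior hit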;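 note: calcium entry triggered by an EC20 dose of DAMGO at the co-expressed mu-opioid receptor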); details: HEK293 TRPC4/mu-opioid cells, Fluo-4 calcium fluorescence; series mostly up to 20 µM
[8] = target: Short transient receptor potential channel 6 (Mus musculus) (UniProt Q61143); assay: inhibition of mouse TRPC6 channel, confirmation, selectivity assay for TRPC4 inhibitor project, cell-based, HEK293, membrane potential dye, duplicate (AID 434948;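 active = active in primary screen and both duplicates, each dropping signal beyond three positive-control SD with fluorescence still positive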); details: HEK293 TRPC6, membrane potential dye fluorescence, at 10 µM, stimulated with maximal-effect acetylcholine; active compounds read high
[9] = target: Short transient receptor potential channel 6 (Mus musculus) (UniProt Q61143); assay: activation of mouse TRPC6 channel, confirmation, selectivity assay for TRPC4 activator project, cell-based, HEK293, membrane potential dye, duplicate (AID 434950;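 active = membrane potential signal rise above negative control mean plus 3 SD in both duplicates, also active in the earlier TRPC4 screen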;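 for activation: 0% = buffer only wells and 100% = acetylcholine maximal-effect wells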); details: HEK293 TRPC6, membrane potential fluorescence, at 10 µM; active compounds read high
[10] = target: Short transient receptor potential channel 6 (Mus musculus) (UniProt Q61143); assay: TRPC6 potentiation by TRPC4 potentiator hits, confirmation, selectivity assay for TRPC4 potentiator project, HEK293 cells, membrane potential dye, duplicate (AID 434952;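 active = compound raising the membrane signal above positive-control mean plus 3 SD in both repeats, and a primary screen hit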); details: HEK293 TRPC6, membrane potential dye fluorescence, at 10 µM, maximal acetylcholine added after compound; active compounds read high
[11] = target: Short transient receptor potential channel 4 (Mus musculus) (UniProt Q9QUQ5); assay: calcium flux activators in TRPC4/5HT1a cells, counter-screen for TRPC4 activator project, cell-based, second counter screen, HEK293 TRPC4/5HT1a, Fluo-4 (AID 434977;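 active = calcium signal rise above buffer-control mean plus 5 SD in both duplicates, and also a hit in the primary screen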;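 for activation: plate controls were assay buffer for no effect and maximal serotonin response for full effect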); details: Fluo-4 calcium flux, at 10 µM; active compounds read high
[12] = calcium flux inhibitors in TRPC4/5HT1a cells, confirmation, counter-screen for TRPC4 inhibitor project, cell-based, second counter screen, HEK293 TRPC4/5HT1a, Fluo-4 (AID 434978;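 active = primary screen active whose calcium signal fell more than 3 SD beyond the full-serotonin control mean in both duplicate plates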;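 for outcome: serotonin given first at submaximal then at maximal dose after compound preincubation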); details: Fluo-4 calcium flux, at 10 µM, serotonin added to trigger calcium flux; active compounds read high
[13] = tested on: TRPC4 (mouse), co-expressed with 5HT1a in HEK293; assay: calcium flux potentiators in TRPC4/5HT1a cells, confirmation, counter-screen for TRPC4 potentiator project, cell-based, second counter screen, HEK293 TRPC4/5HT1a, Fluo-4 (AID 434979;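 active = signal rise over 3 SD above mean of control wells given weak agonist, in both repeats and first screen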); details: Fluo-4 calcium flux, at 10 µM, serotonin added at its EC20 dose; active compounds read high
[14] = calcium flux activation in mu-opioid HEK293 cells, confirmation, counter-screen for TRPC4 activator project, cell-based, HEK293 mu-opioid receptor line (AID 449723); details: Fluo-4 calcium fluorescence, at 10 µM; active compounds read high;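 note: counter screen cells carry the mu-opioid receptor alone and lack TRPC4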
[15] = calcium flux enhancement in mu-opioid HEK293 cells, confirmation, counter-screen for TRPC4 allosteric potentiator project, cell-based, HEK293 mu-opioid receptor line (AID 449724;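 active = calcium signal rise more than 3 SD above the low-dose agonist control mean, in both duplicate plates and the primary screen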); details: Fluo-4 calcium flux, at 10 µM, compound added before EC20 DAMGO stimulus; active compounds read high
[16] = thallium flux activation in parental CHO cells, counter-screen for KCNQ1 potentiator project (AID 493006;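 active = duplicate-averaged activation above buffer control mean plus 5 SD of those controls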); details: parental CHO-K1 cells, FluxOR thallium flux, at 10 µM; active compounds read high
[17] = target: Potassium voltage-gated channel subfamily KQT member 1 (Homo sapiens) (UniProt P51787); assay: KCNQ1 potassium channel potentiators, confirmation, FluxOR thallium flux, CHO cells, duplicates (AID 493007;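 active = potentiation averaged over duplicate wells exceeding buffer-only control mean by more than 3 SD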;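 note: cells depolarized by a potassium plus thallium sulfate stimulus after compound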); details: KCNQ1 cell line, FluxOR thallium flux fluorescence, at 10 µM; active compounds read high, % of reference activator effect, buffer zero
[18] = target: Potassium voltage-gated channel subfamily KQT member 2 (Rattus norvegicus) (UniProt O88943); assay: rat KCNQ2 channel potentiation, selectivity assay for KCNQ1 potentiator project, KCNQ2-CHO-K1 cells (AID 493009;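 active = mean duplicate potentiation above the buffer control mean plus 5 SD of buffer wells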;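 note: assay conditions were tuned for KCNQ1 rather than KCNQ2 modulators; signal is max minus min fluorescence divided by baseline after thallium stimulus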); details: FluxOR thallium flux fluorescence, at 10 µM; active compounds read high, scaled: buffer 0, activator control 100
[19] = target: Potassium voltage-gated channel subfamily KQT member 1 (Homo sapiens) (UniProt P51787); assay: KCNQ1 channel current potentiators, confirmation, orthogonal assay for KCNQ1 potentiator project, IonWorks patch clamp, KCNQ1-CHO cells (AID 493184;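 active = current rise at least 3 SD above the untreated control mean in each of two repeat wells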); details: automated patch clamp current, at 10 µM; active compounds read high

Short transient receptor potential channel 6 (Mus musculus), sequence (Q61143 whole entry, looked up): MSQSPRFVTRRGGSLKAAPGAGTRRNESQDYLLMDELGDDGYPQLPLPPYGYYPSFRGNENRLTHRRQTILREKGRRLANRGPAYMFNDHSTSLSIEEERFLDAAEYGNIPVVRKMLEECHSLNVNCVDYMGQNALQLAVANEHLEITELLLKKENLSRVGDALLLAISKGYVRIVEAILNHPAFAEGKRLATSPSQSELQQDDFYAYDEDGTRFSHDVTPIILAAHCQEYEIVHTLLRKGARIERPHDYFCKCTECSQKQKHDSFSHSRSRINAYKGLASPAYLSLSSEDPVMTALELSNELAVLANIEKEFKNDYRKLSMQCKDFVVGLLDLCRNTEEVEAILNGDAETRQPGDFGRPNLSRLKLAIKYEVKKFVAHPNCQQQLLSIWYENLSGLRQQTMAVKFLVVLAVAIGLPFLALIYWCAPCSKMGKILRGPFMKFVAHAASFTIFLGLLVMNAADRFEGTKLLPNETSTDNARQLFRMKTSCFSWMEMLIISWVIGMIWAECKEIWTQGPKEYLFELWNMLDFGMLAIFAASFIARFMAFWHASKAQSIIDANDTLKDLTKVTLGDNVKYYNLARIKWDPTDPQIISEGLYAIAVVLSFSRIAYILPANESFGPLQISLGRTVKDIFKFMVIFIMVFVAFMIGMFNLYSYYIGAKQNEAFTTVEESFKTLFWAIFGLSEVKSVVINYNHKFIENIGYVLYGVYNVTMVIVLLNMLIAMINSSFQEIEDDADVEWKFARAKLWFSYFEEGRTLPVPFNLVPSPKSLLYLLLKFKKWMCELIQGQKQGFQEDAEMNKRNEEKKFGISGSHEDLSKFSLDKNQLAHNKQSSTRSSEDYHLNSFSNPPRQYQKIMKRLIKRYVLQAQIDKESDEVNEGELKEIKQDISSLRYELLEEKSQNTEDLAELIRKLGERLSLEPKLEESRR
Short transient receptor potential channel 4 (Mus musculus), sequence (Q9QUQ5 whole entry, looked up): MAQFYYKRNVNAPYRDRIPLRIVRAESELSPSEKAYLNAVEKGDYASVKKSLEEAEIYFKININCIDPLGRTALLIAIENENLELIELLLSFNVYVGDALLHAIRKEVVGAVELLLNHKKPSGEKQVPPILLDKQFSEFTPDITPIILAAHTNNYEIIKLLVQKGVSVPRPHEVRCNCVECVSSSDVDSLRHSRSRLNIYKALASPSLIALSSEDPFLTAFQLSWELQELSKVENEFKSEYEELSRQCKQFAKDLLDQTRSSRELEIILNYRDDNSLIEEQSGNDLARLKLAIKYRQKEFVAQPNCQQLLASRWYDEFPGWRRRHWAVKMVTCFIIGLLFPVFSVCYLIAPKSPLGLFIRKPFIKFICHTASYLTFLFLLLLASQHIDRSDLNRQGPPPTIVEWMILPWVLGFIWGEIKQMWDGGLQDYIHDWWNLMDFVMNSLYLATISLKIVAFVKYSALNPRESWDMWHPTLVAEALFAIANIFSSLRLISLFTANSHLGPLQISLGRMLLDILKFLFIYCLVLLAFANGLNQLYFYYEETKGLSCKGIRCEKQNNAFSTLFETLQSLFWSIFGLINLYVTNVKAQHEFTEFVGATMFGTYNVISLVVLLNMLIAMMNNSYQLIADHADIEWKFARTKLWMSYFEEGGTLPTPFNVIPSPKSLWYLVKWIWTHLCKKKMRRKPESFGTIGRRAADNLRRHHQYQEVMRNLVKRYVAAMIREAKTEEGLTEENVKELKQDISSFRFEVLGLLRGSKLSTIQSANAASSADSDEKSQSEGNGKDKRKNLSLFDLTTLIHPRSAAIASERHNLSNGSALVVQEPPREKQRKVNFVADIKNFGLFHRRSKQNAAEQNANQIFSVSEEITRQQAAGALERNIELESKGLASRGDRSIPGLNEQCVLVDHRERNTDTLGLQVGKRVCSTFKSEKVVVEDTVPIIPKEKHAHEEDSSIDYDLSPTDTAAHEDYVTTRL
Potassium voltage-gated channel subfamily KQT member 1 (Homo sapiens), sequence (P51787 whole entry, looked up): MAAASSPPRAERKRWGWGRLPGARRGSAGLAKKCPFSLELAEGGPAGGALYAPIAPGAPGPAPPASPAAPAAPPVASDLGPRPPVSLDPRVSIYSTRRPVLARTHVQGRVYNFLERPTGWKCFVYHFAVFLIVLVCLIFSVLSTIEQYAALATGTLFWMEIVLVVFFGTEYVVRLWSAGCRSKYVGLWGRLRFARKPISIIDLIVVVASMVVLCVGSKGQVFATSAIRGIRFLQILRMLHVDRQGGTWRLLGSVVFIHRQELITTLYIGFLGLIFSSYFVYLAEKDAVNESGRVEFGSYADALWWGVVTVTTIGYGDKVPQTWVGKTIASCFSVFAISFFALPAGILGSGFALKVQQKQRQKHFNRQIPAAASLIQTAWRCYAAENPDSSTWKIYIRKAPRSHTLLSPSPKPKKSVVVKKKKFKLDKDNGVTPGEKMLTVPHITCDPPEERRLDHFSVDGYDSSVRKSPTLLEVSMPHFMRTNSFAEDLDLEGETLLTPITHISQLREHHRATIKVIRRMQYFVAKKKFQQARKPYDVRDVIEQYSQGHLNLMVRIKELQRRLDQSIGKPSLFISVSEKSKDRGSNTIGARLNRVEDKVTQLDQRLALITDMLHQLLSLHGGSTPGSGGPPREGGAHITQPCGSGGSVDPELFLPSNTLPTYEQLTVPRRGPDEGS
Potassium voltage-gated channel subfamily KQT member 2 (Rattus norvegicus), sequence (O88943 whole entry, looked up): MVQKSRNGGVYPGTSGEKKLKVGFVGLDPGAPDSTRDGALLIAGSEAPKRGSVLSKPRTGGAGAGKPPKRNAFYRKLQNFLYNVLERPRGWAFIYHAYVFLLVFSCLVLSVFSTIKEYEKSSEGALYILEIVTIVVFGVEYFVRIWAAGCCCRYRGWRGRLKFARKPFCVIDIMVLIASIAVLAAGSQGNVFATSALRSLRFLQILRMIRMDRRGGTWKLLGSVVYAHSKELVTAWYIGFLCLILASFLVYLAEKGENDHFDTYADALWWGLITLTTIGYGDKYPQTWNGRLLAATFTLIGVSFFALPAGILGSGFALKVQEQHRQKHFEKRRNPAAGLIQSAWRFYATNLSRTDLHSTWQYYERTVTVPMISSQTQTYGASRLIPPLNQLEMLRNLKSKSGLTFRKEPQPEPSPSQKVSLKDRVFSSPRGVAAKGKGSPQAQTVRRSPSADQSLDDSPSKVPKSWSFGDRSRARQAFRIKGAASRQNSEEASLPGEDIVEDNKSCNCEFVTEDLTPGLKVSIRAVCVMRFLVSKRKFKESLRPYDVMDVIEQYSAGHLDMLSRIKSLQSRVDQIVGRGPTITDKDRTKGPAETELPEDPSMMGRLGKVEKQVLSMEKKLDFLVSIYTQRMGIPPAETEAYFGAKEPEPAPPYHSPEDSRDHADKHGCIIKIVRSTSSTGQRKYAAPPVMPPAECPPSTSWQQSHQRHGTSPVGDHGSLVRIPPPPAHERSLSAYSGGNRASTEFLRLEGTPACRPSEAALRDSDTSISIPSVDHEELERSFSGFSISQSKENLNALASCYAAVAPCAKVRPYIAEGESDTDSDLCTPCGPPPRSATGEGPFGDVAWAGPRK

OCC1(CC2CCCCO2)CCN(Cc2nc3ccccc3[nH]2)CC1 (centres undefined)
active: inhibition [5] 67% | activation [9] 26.5%
inactive: outcome [1] | outcome [2] | outcome [3] | outcome [4] | outcome [6] | outcome [7] | outcome [8] | outcome [10] | outcome [11] | outcome [12] | outcome [13] | outcome [14] | outcome [15]

O=C(NC1CC1)C1=C[C@H](C2CCCCC2)C[C@H](OCc2ccc(CO)cc2)O1
inactive: outcome [2] | outcome [3] | outcome [4] | outcome [6] | outcome [7] | outcome [8] | outcome [10] | outcome [13] | outcome [14] | outcome [15]
active: activation [1] 337% | inhibition [5] 75% | activation [9] 41% | activation [11] 131% | inhibition [12] 9.94%

COc1cccc(-c2nn(-c3ccccc3)cc2CN(C)C(C)c2ccncn2)c1 (centres undefined)
inactive: outcome [1] | outcome [2] | outcome [3] | outcome [4] | outcome [6] | outcome [7] | outcome [8] | outcome [10] | outcome [11] | outcome [12] | outcome [13] | outcome [14] | outcome [15]
active: inhibition [5] 93% | activation [9] 41%

O=C(C[n+]1cc2ccccc2c2ccccc21)c1ccccc1
active: activation [1] 212% | inhibition [5] 94% | inhibition [8] 29.5% | activation [11] 27.6% | inhibition [12] 33.5%
inactive: outcome [2] | outcome [3] | outcome [4] | outcome [6] | outcome [7] | outcome [9] | outcome [10] | outcome [13] | outcome [14] | outcome [15]

Cc1ccc(S(=O)(=O)NCCC(=O)NCC(c2ccco2)N2CCCCC2)cc1C (centres undefined)
inactive: outcome [2] | outcome [3] | outcome [4] | outcome [5] | outcome [7] | outcome [8] | outcome [10] | outcome [11] | outcome [12] | outcome [13] | outcome [14] | outcome [15]
active: activation [1] 82% | inhibition [6] 80% | activation [9] 37%

Cc1cc(NCc2ccccc2)nc2ccccc12
active: activation [1] 95% | inhibition [8] 53.5% | activation [11] 5.93% | inhibition [12] 26.2%
inactive: outcome [2] | outcome [3] | outcome [4] | outcome [5] | outcome [6] | outcome [7] | outcome [9] | outcome [10] | outcome [13] | outcome [14] | outcome [15] | outcome [16] | outcome [17] | outcome [18] | outcome [19]

OC1(c2ccccc2)CN(c2ccccc2)C2=[N+]1CCS2 (centres undefined)
active: inhibition [5] 89% | activation [9] 34%
inactive: outcome [1] | outcome [2] | outcome [3] | outcome [4] | outcome [6] | outcome [7] | outcome [8] | outcome [10] | outcome [11] | outcome [12] | outcome [13] | outcome [14] | outcome [15]

O=C(NC(=S)NNC(=O)c1ccco1)c1ccc(Br)cc1
active: activation [1] 149% | activation [9] 32.5% | activation [11] 22.9%
inactive: outcome [2] | outcome [3] | outcome [4] | outcome [5] | outcome [6] | outcome [7] | outcome [8] | outcome [10] | outcome [12] | outcome [13] | outcome [14] | outcome [15]

COc1ccc(Cl)cc1NC(=O)CNCC(c1ccccc1)N(C)C (centres undefined)
inactive: outcome [1] | outcome [2] | outcome [3] | outcome [4] | outcome [7] | outcome [8] | outcome [10] | outcome [11] | outcome [12] | outcome [13] | outcome [14] | outcome [15]
active: inhibition [5] 100% | inhibition [6] 60% | activation [9] 52.5%

Cc1ccc(S(=O)(=O)Nc2cccc(C(=O)NCC(c3ccco3)N3CCCC3)c2)cc1F (centres undefined)
inactive: outcome [2] | outcome [3] | outcome [4] | outcome [5] | outcome [7] | outcome [8] | outcome [10] | outcome [11] | outcome [12] | outcome [13] | outcome [14] | outcome [15]
active: activation [1] 58% | inhibition [6] 67% | activation [9] 31.5%

CN(C)C(CNC(=O)c1ccc2c(c1)S(=O)(=O)c1ccccc1C2=O)c1ccco1 (centres undefined)
inactive: outcome [2] | outcome [3] | outcome [4] | outcome [6] | outcome [7] | outcome [8] | outcome [9] | outcome [10] | outcome [13] | outcome [14] | outcome [15]
active: activation [1] 142% | inhibition [5] 67% | activation [11] 42.8% | inhibition [12] 29.5%

Cc1ccccc1Nc1nc(NCc2ccco2)c2ccccc2n1
active: inhibition [6] 41% | inhibition [8] 43.5% | inhibition [12] 36.9%
inactive: outcome [1] | outcome [2] | outcome [3] | outcome [4] | outcome [5] | outcome [7] | outcome [9] | outcome [10] | outcome [11] | outcome [13] | outcome [14] | outcome [15]

CCOC(=O)C1(CC2CC2)CCN(Cc2cn[nH]c2-c2ccccc2)CC1
inactive: outcome [1] | outcome [2] | outcome [3] | outcome [4] | outcome [7] | outcome [8] | outcome [10] | outcome [11] | outcome [13] | outcome [14] | outcome [15]
active: inhibition [5] 97% | inhibition [6] 47% | activation [9] 91% | inhibition [12] 35.9%

CCOC(=O)C1(CC2CC2)CCN(Cc2ccc(O)c(Cl)c2)CC1
active: inhibition [5] 97% | inhibition [6] 63% | activation [9] 82%
inactive: outcome [1] | outcome [2] | outcome [3] | outcome [4] | outcome [7] | outcome [8] | outcome [10] | outcome [11] | outcome [12] | outcome [13] | outcome [14] | outcome [15]
